# SW480 rerep: DNA re-replication induction in SW480 cells | SW480 DNA re-replication, Hoechst DNA content imaging, 48 h | Potency, µM (series often up to 46.1 µM), most hits filed as activators | 1.8% of 340,000 active | AID 624297; note: nearly all actives have a fitted effect of over 55% in size
#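 DNA re-replication was detected as more nuclei of elevated Hoechst intensity after 48 hr exposure to compound (23 nL pinned per well of 250 cells).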
# MCF10A rerep: induces DNA re-replication in MCF 10a normal breast cells | MCF 10A DNA re-replication, Hoechst nuclear intensity, 48 h | Potency, µM (series often up to 46.1 µM), actives largely listed as activators | 2.9% of 350,000 active; note: nearly all actives have a fitted effect of over 50% in size
# ELG1 repair inh: inhibitors of ELG1-dependent DNA repair in HEK293T cells | HEK293T ELG1-luciferase reporter, luminescence, 16 h; DNA damage induced by 5-fluorouridine | Potency, µM (series often up to 46.1 µM), most hits filed as inhibitors | 2.3% of 330,000 active | AID 504467; note: nearly all actives have a fitted effect of over 55% in size
#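 Reporter activity after DNA damage by 5-fluorouridine is monitored. Compound-treated cells incubate 16 hr at 37 °C, then ONE-Glo is added for 30 min before luminescence reading.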
# AT treatment: potential ataxia-telangiectasia treatment; 0.19% of 320,000 active; F2112 A-T fibroblasts, KAP-1 phosphorylation AlphaLISA; neocarzinostatin DNA damage 30 min before lysis; AID 485349; Potency, µM (doses to about 57.5 µM), usual class: activators; note: nearly all actives have a fitted effect of over 45% in size
#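 hTERT-immortalized A-T patient fibroblasts (F2112), 500 cells/well in OPTI-MEM, 1% FBS, got compounds for 60 min, then NCS for 30 min at 37C. Lysates were then assayed for phospho-KAP-1 by AlphaLISA (anti-pKAP1 donor, anti-KAP1 acceptor beads), 6 hr at 25C.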
# ELG1 genotoxic: inducers of genotoxicity in HEK293T ELG1-luciferase cells; Potency, µM (series often up to 46 µM), usual class: activators; HEK293T ELG1-luciferase reporter, luminescence, 16 h; 1.3% of 330,000 active; AID 504466; note: nearly all actives have a fitted effect of over 60% in size
#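 16 hr compound incubation (37 °C, 5% CO2) of HEK293T cells carrying luciferase-tagged ELG1; luciferase then measured by ONE-Glo luminescence after 30 min at RT.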
# p53 reactivation: restores transcriptional activity of mutant p53; H1299 p53-A138V BP100-luciferase reporter, luminescence, 24 h; Potency, µM (doses to about 92.2 µM), hits mostly activators; 0.063% of 320,000 active; AID 504706; note: nearly all actives have a fitted effect of over 45% in size
#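 p53-null H1299 cells stably carrying temperature-sensitive p53-A138V and a BP100-luciferase reporter were pinned with compounds (4-point, 1:5 series) and held 24 hrs at 37 deg C. Luminescence was read 10 min after detection reagent.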
# ELG1 FLuc counter: luciferase inhibition in cell-free luciferin readout for ELG1 hits | shares compounds with ELG1 repair inh | cell-free firefly luciferase luminescence counter-screen, ViewLux | Potency, µM (highest dose often 46.1 µM), actives largely listed as inhibitors | 3% of 350 active | AID 624247
# ELG1-Luc inh: inhibits ELG1-dependent DNA repair in HEK293T cells, confirmed; shares compounds with ELG1 repair inh; Potency, µM (series often up to 46.1 µM), hits mostly inhibitors; 68% of 670 active; HEK293T ELG1-luciferase levels, luminescence; cells co-treated with 5-fluorouridine; note: nearly all actives have a fitted effect of over 55% in size
# ELG1 MMS Luc: MMS-stimulated human ELG1 repair inhibition, confirmed; shares compounds with ELG1 repair inh; HEK293T luciferase-tagged ELG1 level, MMS stimulated; Potency, µM (top dose mostly 46.1 µM), most hits filed as inhibitors; 53% of 670 active; note: nearly all actives have a fitted effect of over 60% in size
# ELG1 5FU viab: confirmation of ELG1 repair inhibitors: viability with 5FU; AID 624250; shares compounds with ELG1 repair inh; Potency, µM (doses to about 46.1 µM), usual class: cytotoxic; 670 tested, under 10 active; cell viability with 5-FU, ELG1-dependent repair;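 note: ELG1-luc HEK293T cells cotreated with 5-fluorouridine at 10 µM final; viability measured 16 h after compound addition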
# ELG1 MMS cell: confirmation of ELG1 repair inhibitors: viability with MMS. shares compounds with ELG1 repair inh. Cell viability with MMS, ELG1-dependent DNA repair. Potency, µM (doses to about 46.1 µM), usual class: cytotoxic. 33% of 670 active;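 note: ELG1-luc HEK293T cells co-treated with 10 µM MMS; viability read 16 h after compound addition; nearly all actives have a fitted effect of over 60% in size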
# Cell viab unstim: affects unstimulated cell viability, ELG1 hit counter-screen; cell viability counter-screen, unstimulated, luminescence; shares compounds with ELG1 repair inh; 8% of 900 active; AID 624252; Potency, µM (doses to about 45.9 µM), hits mostly cytotoxic;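 note: compound exposure lasted 16 hours before reading; nearly all actives have a fitted effect of over 55% in size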
# FLuc biochem: firefly luciferase inhibition counter-screen; shares compounds with ELG1 repair inh; purified firefly luciferase, luminescence counter-screen; Potency, µM (highest dose often 57.5 µM), actives largely listed as inhibitors; 10% of 350 active; AID 624253
# A number is an active result; n = inactive; u = inconclusive; x = no result shown; [ ] = dose if it differs, or a comment. Sampled rows, rich in hits. Any-hit rate of the full collection: about 7.1%. Calls come from the whole dose curve; as a rule, active = well fitted curve in the direction sought with a large enough effect; inconclusive = small, poorly fitted or top-dose-only effect, or another doubt; inactive = no such curve, though single readings can be large; an effect the other way counts as inactive or inconclusive.
SMILES,SW480 rerep,MCF10A rerep,ELG1 repair inh,AT treatment,ELG1 genotoxic,p53 reactivation,ELG1 FLuc counter,ELG1-Luc inh,ELG1 MMS Luc,ELG1 5FU viab,ELG1 MMS cell,Cell viab unstim,FLuc biochem
COc1ccc(-n2nc(C(=O)NCC(=O)Nc3ccc(F)cc3)c3ccccc3c2=O)cc1,n,u,u,n,n,n,x,x,x,x,x,x,x
COc1ccc(CCC(=O)NC2CCCc3ccccc32)cc1OC (stereo not given),n,n,n,n,n,n,x,x,x,x,x,x,x
CN(C)S(=O)(=O)Oc1ccc(C(=O)Nc2ccc([N+](=O)[O-])cc2)cc1,n,n,2.91µM,n,n,n,x,0.705µM,3.15µM,u,u,n,x
CC(=O)C1=C(O)C(=O)N(c2nccs2)C1c1ccccc1F (stereo not given),n,n,n,n,n,n,x,x,x,x,x,x,x
O=C(/C=C1\NC2(CCCC2)Cc2ccccc21)C(=O)N/N=C/c1ccccc1O,u,u,2.3µM,n,n,u,x,u,8.9µM,n,u,n,x
Cn1cc(C(=O)N2CCN(c3cccc(Cl)c3)CC2)c(=O)c2cc(S(=O)(=O)N3CCOCC3)ccc21,n,n,n,n,n,n,x,x,x,x,x,x,x
COc1ccccc1C(=O)COC(=O)c1ccccc1OCC(=O)Nc1ccc(SC(F)F)cc1,n,n,4.61µM,n,n,n,x,7.05µM,u,u,n,n,x
CC[C@]12c3[nH]c4cc(-c5ccco5)ccc4c3CCN1C(=O)[C@@H](CC(=O)NC(C)(C)C)C[C@@H]2C(=O)N1CCN(C(=O)c2ccco2)CC1,n[9.22 µM],n,n,n,n,n,x,x,x,x,x,x,x
O=C(NCC(c1ccccc1Cl)N1CCCC1)c1ccc(N2CCCC2=O)cc1 (stereo not given),n,n,u,n,n,u,x,x,x,x,x,x,x
O=C(c1ccc(Br)s1)N1CCN(c2ccccn2)CC1,n,n,n,n,n,n,x,x,x,x,x,x,x
COc1cc(/C=C(\C#N)C(=O)Nc2cccc(C(=O)O)c2)ccc1OCc1ccc(F)cc1,n,n,u,n,21µM,u,x,x,x,x,x,n,x
O=[N+]([O-])c1cc2c(c(CSc3nnc(Nc4ccccc4)s3)c1)OCOC2,n,n,4.61µM,n,n,n,x,u,0.996µM,n,0.791µM,u,x
COc1cc(NC(=O)c2cc(-c3ccccc3)nc3c2cnn3C(C)C)cc(OC)c1OC,n,u,3.66µM,n,n,n,x,7.05µM,u,u,u,25µM,x
COc1ccc(CNC(=O)COC(=O)c2cccs2)cc1,n,n,n,n,n,n,x,x,x,x,x,x,x

# Bioassay records (PubChem)
